High-throughput results from PubChem BioAssay.
G9a inh: inhibitors of human histone lysine methyltransferase G9a | G9a H3K9 monomethylation, AlphaScreen, 2 h | Potency, µM (top dose mostly 102 µM), for the others: top-dose activity, negative = inhibition, actives largely listed as inhibitors | 350,000 compounds, 8.8% hits; note: potency is the fitted concentration of half-maximal effect; % is set by controls: 0 for no effect and ±100 for the full control effect; nearly all actives have a fitted effect of over 75% in size
Target sequence (Q96KQ7 913-1193 limits assumed): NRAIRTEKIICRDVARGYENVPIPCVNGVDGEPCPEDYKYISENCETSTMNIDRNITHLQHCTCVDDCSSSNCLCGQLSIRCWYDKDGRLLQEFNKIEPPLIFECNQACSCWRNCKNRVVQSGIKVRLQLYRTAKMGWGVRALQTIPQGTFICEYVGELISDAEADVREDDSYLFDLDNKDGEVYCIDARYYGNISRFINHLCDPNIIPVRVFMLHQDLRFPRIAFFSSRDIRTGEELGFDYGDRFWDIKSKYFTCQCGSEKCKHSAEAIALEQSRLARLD
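G9a (20 nM) was preincubated 15 min with compound, then reacted 2 h at room temperature with 500 nM biotin-H3K9 peptide and 20 µM SAM. Monomethyl-H3K9 detected by AlphaScreen using anti-H3K9me1 antibody.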
Six1-Eya2 inh: inhibitors of human Six1/Eya2 interaction; AlphaScreen GST-Six1/His-Eya2 binding, biochemical; stronger effect = lower value; activity change, % (test concentration not listed); 360,000 compounds, 0.56% hits; AID 651725; in the data active = activity change below about -65%; inconclusive = mostly about -30% to -63%; note: % is set by controls: 0 for no effect and ±100 for the full control effect
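Homogeneous AlphaScreen proximity assay pairing GST-Six1 with His-tagged Eya2 (added as 5X mix: 250 nM and 500 nM) in 50 mM Tris pH 8.0, 300 mM NaCl, 1 mM TCEP. Glutathione donor and nickel acceptor beads; 1 h, 37 °C, dark.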
BAZ2B inh: inhibitors of human BAZ2B bromodomain; 360,000 compounds, 4.4% hits; AlphaScreen BAZ2B-H3K14Ac peptide displacement; Potency, µM (highest dose often 114 µM), without a hit: at the top dose activity change, negative = inhibition, actives largely listed as inhibitors; note: potency is the fitted concentration of half-maximal effect; % is set by controls: 0 for no effect and ±100 for the full control effect; nearly all actives have a fitted effect of over 60% in size
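AlphaScreen displacement of biotin-H3(5-23)K14Ac peptide (50 nM final) from BAZ2B (50 nM final) in PBS pH 7.4, 0.01% Tween-20; complex preformed 30 min RT, then compounds (top 110 uM) 30 min RT, beads 20 min dark.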
HP1b chromo inh: HP1-beta chromodomain-methylated histone interaction inhibition; P83916; AlphaScreen HP1-beta / biotin-H3K9me3 peptide binding; Potency, µM (titrated, usually from 114 µM), for the others: top-dose activity change, negative = inhibition, most hits filed as inhibitors; 390,000 compounds, 0.56% hits; note: potency is the fitted concentration of half-maximal effect; nearly all actives have a fitted effect of over 70% in size
Target sequence (P83916 whole entry, looked up): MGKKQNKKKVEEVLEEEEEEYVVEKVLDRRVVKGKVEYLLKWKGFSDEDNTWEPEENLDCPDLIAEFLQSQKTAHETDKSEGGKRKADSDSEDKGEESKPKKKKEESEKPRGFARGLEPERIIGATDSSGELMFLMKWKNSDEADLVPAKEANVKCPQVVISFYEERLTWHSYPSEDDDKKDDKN
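AlphaScreen: HP1-beta (50 nM) preformed 30 min with biotin-H3(1-18)K9me3 peptide (50 nM) in PBS pH 7.4, 0.01% Tween-20. Compound added for 30 min at RT, then streptavidin donor/nickel chelate acceptor beads (10 ug/mL) for 30 min.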
CtBP-E1A blk: blocks the CtBP interaction with E1A; AID 651724; AlphaScreen GST-E1A/His-CtBP binding, 1536-well; stronger effect = lower value; activity change, % (concentration not given with the values); 340,000 compounds, 0.49% hits; in the data active = activity change below about -65%; inconclusive = mostly about -30% to -63%; note: % is set by controls: 0 for no effect and ±100 for the full control effect
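Steps: dispense buffer (Tris pH 8.0, NaCl 300 mM, TCEP 1 mM, BSA, Tween 20); add 5X protein mix (GST-E1A, His-CtBP, 125 nM each); pin 23 nL compound; 2 h at 37 °C, dark; add 5X beads (50 ug/mL); 1 h; read.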
JMJD2A Tudor: JMJD2A Tudor domain (human) inhibition | AlphaScreen JMJD2A-Tudor / H3K4me3 peptide binding | Potency, µM (highest dose often 114 µM), without a hit: at the top dose activity change, negative = inhibition, hits mostly inhibitors | 390,000 compounds, 4.4% hits; note: potency is the fitted concentration of half-maximal effect; % is set by controls: 0 for no effect and ±100 for the full control effect; nearly all actives have a fitted effect of over 50% in size
The depositor's hits bear a star; [ ] = another dose, or the depositor's remark. A selection: hits, their analogues and other compounds. The true share with any hit is near 10%. Unless noted, calls come from the whole dose curve; as a rule, active = well fitted inhibition curve with a large enough effect; inconclusive = small, poorly fitted or top-dose-only effect; inactive = no such curve, though single readings can be large or run the other way.

Screening Cc1cc(C)c(CSc2ncc(-c3ccc([N+](=O)[O-])cc3)[nH]2)c(C)c1 returned G9a inh inconclusive, Six1-Eya2 inh -19.7, BAZ2B inh 10µM*, HP1b chromo inh inconclusive, CtBP-E1A blk -22.1 and JMJD2A Tudor inconclusive.
For CN1CCN(NS(=O)(=O)c2cccs2)CC1 the results were G9a inh 1.41µM*, Six1-Eya2 inh -0.5, BAZ2B inh 6.1%, HP1b chromo inh 35.7%, CtBP-E1A blk 4.9 and JMJD2A Tudor -6.1%.
For CCCCc1nc(SCC(=O)Nc2nnc(CCCC)s2)n[nH]1 the results were G9a inh inconclusive, Six1-Eya2 inh -1.7, BAZ2B inh -28.1%, HP1b chromo inh 43.3% and JMJD2A Tudor 2.7%.
Cc1cc(Cl)cc(Cl)c1OCCCCN(C)C was read as G9a inh 8.91µM*, Six1-Eya2 inh 4.9, BAZ2B inh -34.7%, HP1b chromo inh inconclusive, CtBP-E1A blk -0.4 and JMJD2A Tudor 44.7µM*.
For CCOc1ccc(NC(=O)CN(C)C(=O)c2ccc(OCC3CCCO3)cc2)cc1OCC (stereo not given) the results were G9a inh 0.9%, Six1-Eya2 inh -17.5, BAZ2B inh -16.9%, HP1b chromo inh 17.6%, CtBP-E1A blk -5.2 and JMJD2A Tudor -5.5%.
CCc1cc(-c2n[nH]c(=S)n2-c2cccc(C)c2)cs1 was read as G9a inh inconclusive, Six1-Eya2 inh -0.5, BAZ2B inh -36.8%, HP1b chromo inh -0.6%, CtBP-E1A blk -6.9 and JMJD2A Tudor 31.6µM*.
`Cc1ccc2oc(C(=O)N(C)Cc3ccon3)c(C)c2c1` gave G9a inh 88.6%, Six1-Eya2 inh 14.3, BAZ2B inh 2.5%, HP1b chromo inh 33.4% and JMJD2A Tudor -0.3%.
For CCCn1c(SCc2nc3ccccc3s2)n[nH]c1=O the results were G9a inh 56.2µM*, Six1-Eya2 inh 12.8, BAZ2B inh -12.4%, HP1b chromo inh -15.5%, CtBP-E1A blk 6.2 and JMJD2A Tudor inconclusive.
Cc1cc(-c2ccccc2)n[nH]1 was read as G9a inh -17.7%, Six1-Eya2 inh 3.4, BAZ2B inh -11.7%, HP1b chromo inh 29.7%, CtBP-E1A blk -1.4 and JMJD2A Tudor -16.8%.
Screening O=C(O)c1c2c(nc3ccc(Cl)cc13)CCC2 returned G9a inh 39.8µM*, Six1-Eya2 inh 1.0, BAZ2B inh inconclusive, HP1b chromo inh 13.9%, CtBP-E1A blk 4.3 and JMJD2A Tudor -22.6%.
Screening Cc1ccc(N/N=C/c2ccncc2)cc1 returned G9a inh 28.2µM*, Six1-Eya2 inh -11.0, BAZ2B inh inconclusive, HP1b chromo inh 6.9%, CtBP-E1A blk -15.9 and JMJD2A Tudor inconclusive.
O=C(COc1ccccc1Cl)NC(=S)Nc1ccccc1N1CCCC1 was read as G9a inh 39.8µM*, Six1-Eya2 inh inconclusive, BAZ2B inh 20µM*, HP1b chromo inh 5.2%, CtBP-E1A blk -27.8 and JMJD2A Tudor inconclusive.
O=C(N/N=C/c1cc([N+](=O)[O-])ccc1O)c1c[nH]c2ccccc12 was read as G9a inh 6.2%, Six1-Eya2 inh -85.9*, BAZ2B inh 3.1%, HP1b chromo inh 51.1%, CtBP-E1A blk -78.0* and JMJD2A Tudor -14.0%[11.4 µM].
Cc1ccc(NC(=O)COC(=O)Cn2cnc3ccccc32)cc1S(=O)(=O)N(C)C was read as G9a inh 50.1µM*, Six1-Eya2 inh -1.2, BAZ2B inh -32.4%, HP1b chromo inh 22.6%, CtBP-E1A blk -2.4 and JMJD2A Tudor -13.8%.
`O=C1OC(c2ccc(Cl)cc2)=N/C1=C\C=C\c1ccco1` gave G9a inh 14.1µM*, Six1-Eya2 inh -0.6, HP1b chromo inh -10.0%, CtBP-E1A blk 3.0 and JMJD2A Tudor inconclusive.
CC(=O)c1c(C)[nH]c(C(=O)CSc2nnc(NC3CC3)s2)c1C was read as G9a inh 50.1µM*, Six1-Eya2 inh -0.2, BAZ2B inh -22.6%, HP1b chromo inh 63.7%, CtBP-E1A blk 2.1 and JMJD2A Tudor -11.3%.
For C#CCOCCOCCOCCNc1nc(N2CCN(C(=O)C([C@@H](C)O)n3cc([C@@H](N)CCCCN)nn3)CC2)nc(N2CCN(C(=O)[C@H](CO)n3cc([C@@H](N)C(C)C)nn3)CC2)n1 (stereo not given in full) the results were Six1-Eya2 inh -7.0, HP1b chromo inh 25.5%, CtBP-E1A blk -24.5 and JMJD2A Tudor 79.4µM*.
For CCOC(=O)N1CCN(c2ccc(Cl)cc2)CC1 the results were G9a inh 15.5%[59 µM], Six1-Eya2 inh 2.0, BAZ2B inh 4.3%, HP1b chromo inh 19.1%, CtBP-E1A blk 0.3 and JMJD2A Tudor -7.4%[57.1 µM].
Screening CCc1cccc(C)c1NC(=O)CN1CCN(Cc2ccccc2Cl)S1(=O)=O returned G9a inh -2.0%[59 µM], BAZ2B inh -3.7%, HP1b chromo inh 48.4% and JMJD2A Tudor 6.2%.
`O=C(c1cc(-c2ccc(Br)cc2)n[nH]1)N1CCN(S(=O)(=O)c2ccc(Br)s2)CC1` gave G9a inh 10.0%[59 µM], BAZ2B inh -1.7%, HP1b chromo inh 24.5% and JMJD2A Tudor -11.2%.
Screening CCc1ccc(NS(=O)(=O)c2cc(OC)ccc2OC)cc1 returned G9a inh 25.6%, Six1-Eya2 inh 5.7, BAZ2B inh 0.8%, HP1b chromo inh 26.6%, CtBP-E1A blk 12.1 and JMJD2A Tudor -14.0%.
Cn1nnc(NC(=O)c2ccccc2F)n1 was read as G9a inh -9.3%, Six1-Eya2 inh -14.0, BAZ2B inh -3.4%, HP1b chromo inh 13.4%, CtBP-E1A blk 4.1 and JMJD2A Tudor -11.8%.
Screening Cc1ccc(C(=O)NCc2ccccc2)cc1NC(=O)c1nsc2ccccc12 returned G9a inh 2.2%[59 µM], BAZ2B inh -16.8%, HP1b chromo inh 20.5%[57 µM] and JMJD2A Tudor -7.1%.
For CC1=C(C(=O)N2CCOCC2)C(c2c(F)cccc2F)NC(=O)N1 (stereo not given) the results were G9a inh -41.2%, Six1-Eya2 inh 7.7, BAZ2B inh inconclusive, HP1b chromo inh 20.0%, CtBP-E1A blk -9.8 and JMJD2A Tudor -4.9%.
For Cc1cccc(NC(=O)Cc2nc(-c3c[nH]c(C(=O)N4CCCC4)c3)cs2)c1 the results were G9a inh 56.2µM*, Six1-Eya2 inh -3.9, BAZ2B inh inconclusive, HP1b chromo inh -35.6%, CtBP-E1A blk -8.7 and JMJD2A Tudor inconclusive.
`N#Cc1cc([N+](=O)[O-])c2sc(C(N)=O)[n+]([O-])c2c1` gave G9a inh 28.2µM*.
